Test results: PubChem BioAssay (EPA / NIEHS)
Records with an inconclusive call do not appear. The source made the active and inactive calls. The calls were made as follows, unless noted: active = hit-call score of the fitted dose curve at least 0.9, where 1 is the maximum; inactive = score below 0.9.

Assays:
[1] = CCTE_Shafer_MEA_acute_firing_rate_mean: CCTE's Neural Acute Assay for Mean Firing Rate, Shafer Lab (AID 2284009);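 also: analyzed for loss of signal so actives lower firing rate relative to DMSO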
How it was run: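 Read-out: well-mean spike rate (spikes/recording length/electrodes), % change from 40 min pre-dose baseline to 40 min with compound. Rat cortical cultures, DIV 13 or 15, 37 C; 0.03-40 uM; DMSO as negative control.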

[2] = CCTE_Harrill_HTTr_Viability_MCF7: CCTE's 6-hour Cell Viability Assessment for the High-Throughput Transcriptomics (HTTr) Platform, in MCF-7 cells cultured in DMEM + 10% fetal bovine serum, Harrill Lab (AID 2284010)
How it was run: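 Membrane integrity was scored by high-content imaging of propidium iodide dye exclusion after a 6 h exposure across an eight-point dilution series. Data were fitted bidirectionally relative to DMSO as negative control and baseline.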

[3] = CCTE_Harrill_HTTr_Apoptosis_MCF7: CCTE's 6-hour Apoptosis Assessment for the High-Throughput Transcriptomics (HTTr) Platform, in MCF-7 cells cultured in DMEM + 10% fetal bovine serum, Harrill Lab (AID 2284011)
How it was run: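 MCF-7 (DMEM + 10% FBS), 384-well; 8-pt dilution series, 6 h chemical exposure; caspase-3/7 activation via CellEvent Caspase 3/7 Green, HCI; bidirectional fit vs DMSO.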

[4] = CCTE_Shafer_MEA_acute_burst_number: CCTE's Neural Acute Assay for Single-Electrode Bursts, Shafer Lab (AID 2284013)
How it was run: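 Rat cortical cultures, DIV 13/15; 40 min baseline, then 40 min with compound 0.03-40 uM, 37 C. Spikes: 300-5000 Hz band-pass, threshold 8x rms noise. Readout = % change in single-electrode bursts vs baseline, loss-of-signal fit.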

[5] = CCTE_Shafer_MEA_acute_burst_duration_mean: CCTE's Neural Acute Assay for Mean Burst Duration, Shafer Lab (AID 2284014);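 also: hits are decreases in mean burst duration relative to DMSO controls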
How it was run: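 Primary rat cortical neurons on 16-electrode MEA wells, treated on DIV 13 or 15 with compound (0.03-40 uM; ≥3 wells each). 40-min baseline and 40-min exposure recordings at 37 C; percent change in mean burst duration per well versus DMSO.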

[6] = CCTE_Shafer_MEA_acute_per_burst_spike_number_mean: CCTE's Neural Acute Assay for Average Number of Spikes Per Burst, Shafer Lab (AID 2284015);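 also: hits are decreases in mean spikes per burst versus baseline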
How it was run: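 Primary rat cortical neurons on 48-well MEA plates, treated on DIV 13 or 15 at 0.03-40 uM. Spontaneous activity recorded 40 min before and 40 min after compound at 37 C; percent change in mean spikes per single-electrode burst per well, fitted in the loss direction versus DMSO.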

[7] = CCTE_Shafer_MEA_acute_interburst_interval_mean: CCTE's Neural Acute Assay for Mean Interburst Interval, Shafer Lab (AID 2284016);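 also: percent change of mean interburst interval versus each well's own pre-dose baseline; curves fitted for decrease in interburst interval relative to DMSO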
How it was run: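 Primary rat cortical neurons on 16-electrode MEA wells were recorded 40 min at baseline on DIV 13 or 15, then 40 min after compound (0.03-40 uM), at 37 C. Value is percent change in mean interburst interval per well, DMSO as negative control.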

[8] = CCTE_Shafer_MEA_acute_burst_percentage_mean: CCTE's Neural Acute Assay for Percentage of Spikes in a Burst, Shafer Lab (AID 2284017);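 as to AC50: curve fitted for loss of signal so potency reflects decreased burst percentage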
How it was run: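 Primary rat cortical neurons on 16-electrode MEA wells; 40 min baseline recorded at DIV 13 or 15, then 40 min after compound (0.03-40 uM) at 37 C. Well-mean fraction of spikes in single-electrode bursts; percent change from baseline, DMSO as negative control.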

[9] = CCTE_Shafer_MEA_acute_burst_percentage_std: CCTE's Neural Acute Assay for Standard Deviation of Burst Percentage, Shafer Lab (AID 2284018);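 also: fitted in the negative direction so actives lower burst percentage SD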
How it was run: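 Primary rat cortical neurons on 16-electrode MEA wells were recorded 40 min at baseline (DIV 13 or 15), then 40 min after compound (0.03-40 uM), at 37 C. Well value is SD across electrodes of spikes-in-bursts/total spikes; endpoint is percent change, DMSO-referenced.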

[10] = CCTE_Harrill_HTTr_CellCount_MCF7: CCTE's Cell Proliferation Assessment for the High-Throughput Transcriptomics (HTTr) Platform, Harrill Lab (AID 2284012; active = hit-call score of the fitted dose curve at least 0.9, where 1 is the maximum;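 also: cells exposed to compound for six hours; intended direction is loss of nuclei count meaning fewer cells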)
How it was run: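 MCF-7 cells were exposed for 6 h to an eight-point dilution series; Hoechst-labeled nuclei were counted by high content imaging. Curves were fitted bidirectionally against DMSO as negative control and baseline, with signal loss indicating reduced cell count.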

Measured: AC50

CCOP(=S)(OCC)SCSP(=S)(OCC)OCC
active: [8] 20 µM
not listed: [10]
inactive: all other assays above

Fc1ccc(C2(Cn3cncn3)OC2c2ccccc2Cl)cc1 (stereo not drawn)
inactive: [2] | [3]

COC(=O)Cc1ccccc1
not listed: [10]
inactive: all other assays above

CC(C)(c1ccc(OCC2CO2)cc1)c1ccc(OCC2CO2)cc1 (stereo not drawn)
inactive: [2] | [3]

Cl/C=C/Cl
inactive: [2] | [3]

C[C@]12CCC(=O)C[C@@H]1CC[C@@H]1[C@@H]2CC[C@]2(C)[C@@H](O)CC[C@@H]12
active: [1] 20 µM | [8] 30.5 µM | [9] 31.1 µM
not listed: [10]
inactive: all other assays above

C=C(C)C(=O)[O][Sn]([CH2]CCC)([CH2]CCC)[CH2]CCC
active: [1] 0.0311 µM | [2] 22.3 µM | [3] 11 µM | [10] 11 µM | [4] 0.0118 µM | [5] 3.11 µM | [8] 0.0833 µM | [9] 20 µM
inactive: [6] | [7]

C=C(C)C#N
inactive: [2] | [3]

Cn1sc(Cl)cc1=O
inactive: [2] | [3]

CCN1CCC2(CC1)COc1cc3c(cc12)N(C(=O)c1ccc(-c2ccc(-c4nnc(C)o4)cc2C)cc1)CC3
active: [1] 7.7 µM | [2] 66.2 µM | [3] 60.3 µM | [8] 27.3 µM
inactive: all other assays above

ClC1(Cl)C2(Cl)C3(Cl)C4(Cl)C(Cl)(Cl)C5(Cl)C3(Cl)C1(Cl)C5(Cl)C24Cl (stereo not drawn)
inactive: all assays above

ClCC(Cl)CCl
inactive: [2] | [3]

CCSC(C)CC1CC(=O)C(C(CC)=NOC/C=C/Cl)=C(O)C1 (stereo not drawn)
inactive: [2] | [3]

CC(C)(C)CC(C)(C)c1ccc(O)cc1
active: [1] 6.07 µM | [7] 5 µM
inactive: all other assays above

CC(C)(c1ccccc1)c1ccc(O)c(C(C)(C)c2ccccc2)c1
active: [1] 8.32 µM | [7] 4.19 µM | [8] 7.18 µM | [9] 20 µM
not listed: [10]
inactive: all other assays above

CNC(=O)O/N=C/C(C)(C)S(C)=O (stereo not drawn)
inactive: [2] | [3]

O=[N+]([O-])c1ccc2c3c(cccc13)CC2
inactive: [2] | [3]

CC(=O)[O][Hg][c]1ccccc1
inactive: [1] | [3] | [6] | [9]
active: [2] 53.5 µM | [10] 50 µM | [4] 0.91 µM | [5] 29.5 µM | [7] 0.941 µM | [8] 1.13 µM

O=C1C2(Cl)C3(Cl)C4(Cl)C(Cl)(Cl)C5(Cl)C3(Cl)C1(Cl)C5(Cl)C24Cl (stereo not drawn)
active: [1] 1.84 µM | [4] 3.27 µM | [5] 9.11 µM | [6] 9.36 µM | [8] 9.9 µM | [9] 32.5 µM
inactive: [2] | [3] | [10] | [7]

COc1ccccc1OC
inactive: [2] | [3]

CCC(C)(C)c1ccc(O)c(C(C)(C)CC)c1
active: [1] 4.69 µM | [2] 42.1 µM | [4] 5.29 µM | [6] 20 µM | [8] 7.93 µM | [9] 32.6 µM
inactive: [3] | [10] | [5] | [7]

O=C1CCCN1
inactive: [2] | [3]

CCC(=O)c1ccccc1
inactive: [2] | [3]

CC(C)(OO)c1ccccc1
inactive: all assays above

C1CCC(NC2CCCCC2)CC1
inactive: [2] | [3]

O=C(OC1CCCCC1)c1ccccc1C(=O)OC1CCCCC1
inactive: [2] | [3]

O=C(Nc1ccc2[nH]ccc2c1)c1cc2cc(F)ccc2n1Cc1cccc(F)c1
active: [1] 1.43 µM | [7] 4.2 µM
not listed: [10]
inactive: all other assays above

O=C(O)C(F)(F)C(F)(F)C(F)(F)C(F)(F)C(F)(F)C(F)(F)C(F)(F)C(F)(F)C(F)(F)C(F)(F)F
active: [5] 20 µM | [6] 5.97 µM
inactive: all other assays above

CC(=O)OC(c1ccccc1)C(Cl)(Cl)Cl (stereo not drawn)
active: [8] 15 µM
inactive: all other assays above
